Laboratory results published in PubChem BioAssay AID1159580 (chemical genetic matrix, 2015).
Screen size: about 5,500 compounds; about 2,000 (36%) were called active. Roughly 18% stayed inconclusive and do not appear here. No stated cut-off is given here; in the data, active means normalized growth mostly below about 0.91 (no sharp cut-off); inconclusive means no clear call, values can overlap the other calls; inactive means mostly above about 0.92. The list shows a part of the results.

Assay: chemical genetic growth profiling, strain panel (AID 1159580);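 further: tested at 20 µM; growth read once vehicle control cultures reached saturation at 30 °C; 1 = growth at the plate median or of vehicle wells; lower values mean less growth of the strain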
Settings: S. cerevisiae deletion strains, growth OD

Measured: normalized growth

CC(=O)O[C@@H]1CC2C(C)(C)[C@H](O)C[C@H](O)[C@]2(C)C2CC[C@@]3(C)C(=CC(=O)O[C@H]3c3ccoc3)[C@@]21C (stereo not given in full)
inactive: locus YAL021C, strain ccr4, active compounds read low 0.977 | locus YAL026C, strain drs2, active compounds read low 0.988 | locus YAL030W, strain snc1, active compounds read low 1 | locus YBL061C, strain skt5, active compounds read low 1 | locus YBR009C, strain hhf1, active compounds read low 1.02 | locus YBR023C, strain chs3, active compounds read low 0.991 | locus YBR171W, strain sec66, active compounds read low 1.01 | locus YBR231C, strain swc5, active compounds read low 1 | locus YBR279W, strain paf1, active compounds read low 0.979 | locus YCL011C, strain gbp2, active compounds read low 0.969 | locus YCL016C, strain dcc1, active compounds read low 0.973 | locus YCL069W, strain vba3, active compounds read low 0.99 | locus YCR088W, strain abp1, active compounds read low 0.992 | locus YDL005C, strain med2, active compounds read low 0.981 | locus YDL040C, strain nat1, active compounds read low 0.99 | locus YDR001C, strain nth1, active compounds read low 0.979 | locus YDR069C, strain doa4, active compounds read low 0.983 | locus YDR137W, strain rgp1, active compounds read low 0.981 | locus YDR159W, strain sac3, active compounds read low 0.978 | locus YDR195W, strain ref2 0.989 | locus YDR297W, strain sur2, active compounds read low 0.98 | locus YDR334W, strain swr1, active compounds read low 0.977 | locus YDR335W, strain msn5, active compounds read low 0.973 | locus YDR392W, strain spt3, active compounds read low 0.914 | locus YEL003W, strain gim4, active compounds read low 1.01 | locus YEL037C, strain rad23, active compounds read low 0.99 | locus YEL061C, strain CIN8 (second series), active compounds read low 0.995 | locus YER015W, strain faa2, active compounds read low 0.976 | locus YER016W, strain bim1, active compounds read low 1.01 | locus YER111C, strain swi4, active compounds read low 0.978 | locus YER155C, strain BEM2 (second series), active compounds read low 1.04 | locus YFR010W, strain ubp6, active compounds read low 1.02 | locus YGL167C, strain pmr1, active compounds read low 0.991 | locus YGL173C, strain kem1, active compounds read low 1.05 | locus YGL227W, strain vid30, active compounds read low 0.986 | locus YGL240W, strain doc1, active compounds read low 1.03 | locus YGL253W, strain hxk2, active compounds read low 0.941 | locus YHR013C, strain ard1, active compounds read low 0.952 | locus YHR027C, strain rpn1, active compounds read low 0.979 | locus YHR142W, strain chs7, active compounds read low 0.945 | locus YJL092W, strain hpr5, active compounds read low 0.985 | locus YJL095W, strain BCK1 (second series), active compounds read low 0.991 | locus YJL115W, strain asf1, active compounds read low 0.963 | locus YJL129C, strain trk1, active compounds read low 0.994 | locus YJL154C, strain vps35, active compounds read low 0.981 | locus YJL164C, strain tpk1, active compounds read low 0.992 | locus YJL166W, strain qcr8, active compounds read low 1.02 | locus YKL160W, strain elf1, active compounds read low 0.981 | locus YKR026C, strain gcn3, active compounds read low 0.989 | locus YKR091W, strain srl3, active compounds read low 0.976 | locus YLL001W, strain dnm1, active compounds read low 0.998 | locus YLL026W, active compounds read low 0.996 | locus YLL041C, strain sdh2, active compounds read low 0.984 | locus YLR027C, strain aat2, active compounds read low 1.01 | locus YLR221C, strain rsa3, active compounds read low 1.03 | locus YLR258W, strain gsy2, active compounds read low 0.974 | locus YLR262C, strain YPT6 (second series), active compounds read low 0.967 | locus YLR320W, strain mms22, active compounds read low 1.02 | locus YLR342W, strain FKS1, active compounds read low 0.991 | locus YLR357W, strain rsc2, active compounds read low 0.984 | locus YLR370C, strain arc18, active compounds read low 0.983 | locus YLR384C, strain iki3, active compounds read low 0.978 | locus YML120C, strain ndi1, active compounds read low 1.01 | locus YMR058W, strain fet3, active compounds read low 1 | locus YMR125W, strain sto1, active compounds read low 0.991 | locus YMR129W, active compounds read low 0.972 | locus YMR205C, strain PFK2, active compounds read low 1.04 | locus YMR231W, strain pep5, active compounds read low 1 | locus YNL071W, strain lat1, active compounds read low 1 | locus YNL209W, strain ssb2, active compounds read low 0.968 | locus YNL248C, strain rpa49, active compounds read low 0.967 | locus YNL322C, strain KRE1 (second series), active compounds read low 1.01 | locus YNR049C, strain mso1, active compounds read low 0.961 | locus YOR001W, strain rrp6, active compounds read low 1.03 | locus YOR070C, strain gyp1, active compounds read low 0.989 | locus YOR080W, strain dia2, active compounds read low 0.986 | locus YOR083W, strain WHI5, active compounds read low 0.954 | locus YOR106W, strain vam3, active compounds read low 0.946 | locus YOR265W, strain rbl2, active compounds read low 0.991 | locus YOR270C, strain vph1, active compounds read low 0.926 | locus YOR290C, strain snf2, active compounds read low 0.942 | locus YPL051W, strain arl3, active compounds read low 0.994 | locus YPL078C, strain atp4, active compounds read low 0.988 | locus YPL106C, strain sse1, active compounds read low 0.975 | locus YPL240C, strain hsp82, active compounds read low 0.994
